Consider 38 compounds from PubChem BioAssay (NCATS).

Inconclusive results are not listed. Entries that show only a call come without a potency. Unmarked numbers belong to inactive results. The source made the active and inactive calls. The call rests on the fitted dose curve; tested in HEK293 reporter line.
Potency means the concentration at half of the fitted maximal effect.

A short description of the assay: qHTS for Inhibitors of the Functional Ribonucleoprotein Complex (vRNP) of Lassa (LASV) Arenavirus: LASV Primary Screen - GLuc reporter signal (AID 1347082). Further: nearly all actives have a fitted effect of over 60% in size. To be noted: LASV minigenome vRNP, Gaussia luciferase reporter; series mostly up to 57.5 µM; activity change, negative = inhibition: at the top concentration. Background: In qHTS, concentration-response curves come from the screen itself.
Take `COc1cc2c(cc1OC)[C@@H]1CC(=O)[C@@H](CC(C)C)CN1CC2`: the “activity change, negative = inhibition” value is -1.26%.
On to `COc1ccccc1OCCNCC(O)COc1cccc2[nH]c3ccccc3c12` (stereo not drawn), for which the Potency result was “inactive”.
Take `CN(C/C=C/C#CC(C)(C)C)Cc1cccc2ccccc12`: the “activity change, negative = inhibition” value is 4.66%.
Turning to `Cc1cccc(Nc2ccncc2S(=O)(=O)NC(=O)NC(C)C)c1`, the Potency entry was “inactive”.
Same read-out and setting: in the case of `CS(=O)(=O)OCCCCOS(C)(=O)=O` it was “inactive”; in that of `CSc1ccc2c(c1)N(CCC1CCCCN1C)c1ccccc1S2` (stereo not drawn), “inactive”.
`CN(N=O)C(=O)N[C@@H]1[C@@H](O)[C@H](O)[C@@H](CO)O[C@@H]1O`: the “activity change, negative = inhibition” value is 1.24%.
Turning to `CC(C)C[C@H](NC(=O)[C@H](CCc1ccccc1)NC(=O)CN1CCOCC1)C(=O)N[C@@H](Cc1ccccc1)C(=O)N[C@@H](CC(C)C)C(=O)[C@@]1(C)CO1`, the Potency was 485 nM (active).
Take `CCC(C)(C)C(=O)O[C@H]1C[C@@H](C)C=C2C=C[C@H](C)[C@H](CC[C@@H]3C[C@@H](O)CC(=O)O3)[C@H]21`: the Potency result is “inactive”.
The same measure, in the same setting: the value for `CC(C(=O)O)c1cccc(C(=O)c2ccccc2)c1` (stereo not drawn) was “inactive”; that for `O=C1NC(=O)C(c2ccccc2)(c2ccccc2)N1` was “inactive”.
For `COc1cc2ncnc(Nc3ccc(F)c(Cl)c3)c2cc1OCCCN1CCOCC1`, the “activity change, negative = inhibition” value was -19%.
For the compound `COc1ccc(Cl)cc1C(=O)NCCc1ccc(S(=O)(=O)NC(=O)NC2CCCCC2)cc1`, the Potency result was “inactive”.
Same read-out and setting: the value for `CC(=O)OCC(CCn1cnc2cnc(N)nc21)COC(C)=O` was “inactive”.
As to `CC(=O)O[C@@]12CO[C@@H]1C[C@H](O)[C@@]1(C)C(=O)[C@H](O)C3=C(C)[C@@H](OC(=O)[C@H](O)[C@@H](NC(=O)OC(C)(C)C)c4ccccc4)C[C@@](O)([C@@H](OC(=O)c4ccccc4)[C@H]21)C3(C)C`, the “activity change, negative = inhibition” value was -22.7%.
Still for that read-out and setting: in the case of `CN1C(CCl)Nc2cc(Cl)c(S(N)(=O)=O)cc2S1(=O)=O` (stereo not drawn) it was 6.06%; in that of `C=CC(=O)Nc1cc2c(Nc3ccc(F)c(Cl)c3)ncnc2cc1OCCCN1CCOCC1`, 0.189%; in that of `CC(C)(C)NC(=O)[C@@H]1CN(Cc2cccnc2)CCN1C[C@@H](O)C[C@@H](Cc1ccccc1)C(=O)N[C@H]1c2ccccc2C[C@H]1O`, -5.88%.
In the case of `O=C(c1ccccc1)c1ccc2n1CCC2C(=O)O` (stereo not drawn), the Potency result was “inactive”.
As to `O[C@@H](CNC[C@H](O)[C@H]1CCc2cc(F)ccc2O1)[C@@H]1CCc2cc(F)ccc2O1`, the Potency entry was “inactive”.
For the compound `CC12CC3CC(C)(C1)CC(N)(C3)C2`, the Potency result is “inactive”.
For the compound `NNc1nncc2ccccc12`, the Potency entry was “inactive”.
Still for that read-out and setting: the value for `Cc1ccccc1C(OCCN(C)C)c1ccccc1` (stereo not drawn) was “inactive”.
For `COC(=O)C1=C(C)NC(C)=C(C(=O)OC(C)C)C1c1cccc2nonc12` (stereo not drawn), the “activity change, negative = inhibition” value was -8.81%.
`CNCCCN1c2ccccc2CCc2ccccc21`: the Potency entry was “inactive”.
Consider `CNS(=O)(=O)CCc1ccc2[nH]cc(C3CCN(C)CC3)c2c1`, for which the “activity change, negative = inhibition” value is 6.77%.
In the case of `CC1(C)NC(=O)N(c2ccc([N+](=O)[O-])c(C(F)(F)F)c2)C1=O`, the Potency entry is “inactive”.
For the compound `COC(=O)CCc1ccc(OCC(O)CNC(C)C)cc1` (stereo not drawn), the “activity change, negative = inhibition” value was -15.6%.
Regarding `CCN(CCO)CCCC(C)Nc1ccnc2cc(Cl)ccc12` (stereo not drawn), the Potency result was “inactive”.
On to `O=c1c(O)c(-c2ccc(O)c(O)c2)oc2cc(O)cc(O)c12`, for which the Potency result was “inactive”.
Same read-out and setting: in the case of `CC(C)Oc1ccc2c(=O)c(-c3ccccc3)coc2c1` it was “inactive”; in that of `Cc1ccnc2c1NC(=O)c1cccnc1N2C1CC1`, “inactive”.
Still for that read-out and setting: in the case of `CC/C(=C(\c1ccccc1)c1ccc(OCCN(C)C)cc1)c1ccccc1` it was “inactive”.
In the case of `NCCC(O)(P(=O)(O)O)P(=O)(O)O`, the “activity change, negative = inhibition” value is -8.25%.
On the same count and under the same terms, the value for `O=C(O)CCCc1ccccc1` was -4.16%.
As for `CC(COc1ccccc1)N(CCCl)Cc1ccccc1` (stereo not drawn), the Potency result was “inactive”.
As to `NC(=O)N1c2ccccc2CC(=O)c2ccccc21`, the Potency result is “inactive”.
On to `CC(=O)CCCCn1c(=O)c2c(ncn2C)n(C)c1=O`, for which the Potency result was “inactive”.
